Results reported in publication PMC7862700, “An all-to-all approach to the identification of sequence-specific readers for epigenetic DNA modifications on cytosine”.

How the values were obtained:
Test in all cases: DAPPL (digital affinity profiling via proximity ligation, sequencing); 10 mM Tris-HCl pH 7.5, 50 mM NaCl, 1 mM DTT, 4% glycerol, room temperature, 30 min; GST-TFs on glutathione beads, 16-mer random dsDNA library, 0.1% formaldehyde crosslink after washing; high values mean tight binding
Conditions in all cases: protein: recombinant; tags: N-terminal GST; dsDNA, one strand shown
[1] = biological target: T1, FLI1 (Homo sapiens, UniProt Q01543 1-452)
T1 sequence: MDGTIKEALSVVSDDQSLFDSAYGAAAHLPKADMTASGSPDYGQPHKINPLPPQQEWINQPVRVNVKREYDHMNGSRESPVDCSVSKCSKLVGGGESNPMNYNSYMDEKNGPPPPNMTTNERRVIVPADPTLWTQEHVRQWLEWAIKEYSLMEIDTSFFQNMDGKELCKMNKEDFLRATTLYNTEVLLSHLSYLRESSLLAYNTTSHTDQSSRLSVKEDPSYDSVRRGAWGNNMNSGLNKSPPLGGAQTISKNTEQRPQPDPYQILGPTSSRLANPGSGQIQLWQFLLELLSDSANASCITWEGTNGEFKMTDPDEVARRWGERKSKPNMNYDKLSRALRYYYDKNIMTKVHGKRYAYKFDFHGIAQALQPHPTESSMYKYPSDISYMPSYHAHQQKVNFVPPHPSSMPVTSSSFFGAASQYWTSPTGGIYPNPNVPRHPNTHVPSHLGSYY
Outline: (§1)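 Human transcription factors fused to GST were expressed in yeast, captured on glutathione beads, given DNA barcodes and pooled with a GST-only negative control. Pools were incubated with 200 nmole of a 16-mer random double-stranded DNA library in Tris/NaCl/DTT/glycerol buffer at room temperature for 30 min. They were then washed, crosslinked with 0.1% formaldehyde, proximity-ligated (BsaI/T4 ligase, 1 h, 37 °C), PCR-amplified and sequenced on an Illumina NextSeq500. Binding signal is each 6-mer's read frequency for a factor divided by its frequency for the GST control.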

[2] = biological target: T2, ELK1 (Homo sapiens, UniProt P19419 1-428)
T2 sequence: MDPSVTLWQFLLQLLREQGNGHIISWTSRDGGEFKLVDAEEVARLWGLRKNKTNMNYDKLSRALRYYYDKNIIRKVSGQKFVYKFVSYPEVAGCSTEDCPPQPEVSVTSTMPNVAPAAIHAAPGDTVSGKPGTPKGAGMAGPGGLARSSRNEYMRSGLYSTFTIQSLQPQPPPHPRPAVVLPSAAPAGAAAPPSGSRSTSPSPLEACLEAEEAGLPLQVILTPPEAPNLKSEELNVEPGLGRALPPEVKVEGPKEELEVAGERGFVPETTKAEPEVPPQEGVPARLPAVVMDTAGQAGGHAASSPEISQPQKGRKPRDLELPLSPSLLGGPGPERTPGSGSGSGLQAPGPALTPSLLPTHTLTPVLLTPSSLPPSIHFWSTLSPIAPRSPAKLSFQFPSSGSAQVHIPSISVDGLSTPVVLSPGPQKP
Outline: as §1

[3] = biological target: T3, GABPA (Homo sapiens, UniProt Q06546 1-454)
T3 sequence: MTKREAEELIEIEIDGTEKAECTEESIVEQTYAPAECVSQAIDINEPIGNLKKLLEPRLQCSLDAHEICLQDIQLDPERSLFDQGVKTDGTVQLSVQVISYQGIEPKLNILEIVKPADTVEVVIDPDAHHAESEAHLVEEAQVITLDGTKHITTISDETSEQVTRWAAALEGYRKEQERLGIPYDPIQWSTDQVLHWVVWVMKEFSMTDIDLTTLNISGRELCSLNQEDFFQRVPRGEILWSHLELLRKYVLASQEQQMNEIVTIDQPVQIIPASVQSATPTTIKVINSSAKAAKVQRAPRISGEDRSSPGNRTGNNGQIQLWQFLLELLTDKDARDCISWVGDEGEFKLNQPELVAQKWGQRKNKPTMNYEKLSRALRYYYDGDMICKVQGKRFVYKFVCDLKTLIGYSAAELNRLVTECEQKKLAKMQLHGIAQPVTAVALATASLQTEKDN
Outline: as §1

[4] = biological target: T4, ERG (Homo sapiens, UniProt P11308 1-479)
T4 sequence: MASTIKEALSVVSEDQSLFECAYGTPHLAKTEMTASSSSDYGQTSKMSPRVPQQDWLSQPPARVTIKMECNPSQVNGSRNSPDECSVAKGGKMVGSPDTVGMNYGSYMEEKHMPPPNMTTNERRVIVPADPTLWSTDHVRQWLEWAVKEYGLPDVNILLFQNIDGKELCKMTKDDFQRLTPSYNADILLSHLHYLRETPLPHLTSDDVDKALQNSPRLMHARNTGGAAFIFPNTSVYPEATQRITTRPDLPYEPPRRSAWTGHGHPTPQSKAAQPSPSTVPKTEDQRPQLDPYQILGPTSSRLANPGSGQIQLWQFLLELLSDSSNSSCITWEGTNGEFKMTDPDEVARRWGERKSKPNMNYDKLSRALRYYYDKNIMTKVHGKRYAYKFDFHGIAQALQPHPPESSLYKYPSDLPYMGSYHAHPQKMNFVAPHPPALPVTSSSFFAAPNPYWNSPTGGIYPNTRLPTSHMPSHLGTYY
Outline: as §1

[5] = biological target: ELF1 (Homo sapiens, UniProt P32519 1-619)
Chain of ELF1 (P32519 whole entry): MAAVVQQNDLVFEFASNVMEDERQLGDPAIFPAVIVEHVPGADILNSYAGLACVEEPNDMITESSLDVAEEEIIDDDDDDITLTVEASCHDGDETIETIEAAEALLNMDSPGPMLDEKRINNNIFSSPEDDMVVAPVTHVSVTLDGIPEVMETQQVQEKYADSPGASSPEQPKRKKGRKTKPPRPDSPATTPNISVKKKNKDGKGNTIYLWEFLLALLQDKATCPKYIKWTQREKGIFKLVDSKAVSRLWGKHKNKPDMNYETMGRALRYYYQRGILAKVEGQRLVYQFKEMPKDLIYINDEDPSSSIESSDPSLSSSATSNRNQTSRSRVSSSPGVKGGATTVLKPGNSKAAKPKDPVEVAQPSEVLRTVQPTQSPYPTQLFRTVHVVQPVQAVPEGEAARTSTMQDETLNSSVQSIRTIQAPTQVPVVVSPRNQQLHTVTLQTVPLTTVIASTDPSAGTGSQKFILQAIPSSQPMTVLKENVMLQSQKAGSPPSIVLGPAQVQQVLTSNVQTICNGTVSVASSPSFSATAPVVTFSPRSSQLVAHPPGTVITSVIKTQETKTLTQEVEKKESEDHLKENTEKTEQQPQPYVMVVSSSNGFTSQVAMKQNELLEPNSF
Outline: as §1

[6] = biological target: T5, EHF (Homo sapiens, UniProt Q9NZC4 1-300)
T5 sequence: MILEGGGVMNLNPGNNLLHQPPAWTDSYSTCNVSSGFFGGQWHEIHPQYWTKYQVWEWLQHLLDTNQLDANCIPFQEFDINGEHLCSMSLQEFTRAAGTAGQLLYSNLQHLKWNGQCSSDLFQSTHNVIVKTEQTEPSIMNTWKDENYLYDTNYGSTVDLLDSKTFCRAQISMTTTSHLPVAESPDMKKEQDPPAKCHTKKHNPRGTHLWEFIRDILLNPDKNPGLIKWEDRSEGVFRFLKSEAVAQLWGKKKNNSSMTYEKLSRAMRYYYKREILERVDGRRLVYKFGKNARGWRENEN
Outline: as §1

[7] = biological target: SPI1 (Homo sapiens, UniProt P17947 1-270)
Outline: as §1

[8] = biological target: SPIB (Homo sapiens, UniProt Q01892 1-262)
Chain of SPIB (Q01892 whole entry): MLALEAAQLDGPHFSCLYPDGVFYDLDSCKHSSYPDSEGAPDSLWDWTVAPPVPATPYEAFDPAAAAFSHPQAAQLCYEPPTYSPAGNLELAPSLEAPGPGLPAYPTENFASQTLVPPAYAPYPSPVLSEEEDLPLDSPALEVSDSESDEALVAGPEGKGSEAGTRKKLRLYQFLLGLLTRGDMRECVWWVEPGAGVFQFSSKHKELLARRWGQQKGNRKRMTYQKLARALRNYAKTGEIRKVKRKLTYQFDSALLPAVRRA
Outline: as §1

[9] = biological target: T6, ELK3 (Homo sapiens, UniProt P41970 1-407)
T6 sequence: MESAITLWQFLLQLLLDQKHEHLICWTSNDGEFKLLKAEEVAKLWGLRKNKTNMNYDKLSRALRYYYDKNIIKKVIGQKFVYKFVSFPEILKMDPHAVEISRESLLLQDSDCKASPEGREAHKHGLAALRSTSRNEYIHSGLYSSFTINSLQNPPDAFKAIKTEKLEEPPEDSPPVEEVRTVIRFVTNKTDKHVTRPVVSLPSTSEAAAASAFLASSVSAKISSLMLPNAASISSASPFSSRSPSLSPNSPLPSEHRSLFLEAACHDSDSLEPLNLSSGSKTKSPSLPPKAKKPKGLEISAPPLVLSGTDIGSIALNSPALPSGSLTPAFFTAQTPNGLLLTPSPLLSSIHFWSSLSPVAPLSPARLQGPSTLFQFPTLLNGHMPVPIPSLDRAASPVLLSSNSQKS
Outline: as §1

[10] = biological target: T7, FEV (Homo sapiens, UniProt Q99581 1-238)
T7 sequence: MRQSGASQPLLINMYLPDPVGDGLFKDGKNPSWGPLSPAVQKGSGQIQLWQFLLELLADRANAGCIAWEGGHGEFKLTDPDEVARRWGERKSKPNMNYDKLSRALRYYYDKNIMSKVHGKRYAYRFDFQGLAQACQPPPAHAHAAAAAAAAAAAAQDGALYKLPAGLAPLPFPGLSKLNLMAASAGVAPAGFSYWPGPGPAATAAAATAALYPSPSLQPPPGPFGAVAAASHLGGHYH
Outline: as §1

[11] = biological target: ETV5 (Homo sapiens, UniProt P41161 1-510)
Chain of ETV5 (P41161 whole entry): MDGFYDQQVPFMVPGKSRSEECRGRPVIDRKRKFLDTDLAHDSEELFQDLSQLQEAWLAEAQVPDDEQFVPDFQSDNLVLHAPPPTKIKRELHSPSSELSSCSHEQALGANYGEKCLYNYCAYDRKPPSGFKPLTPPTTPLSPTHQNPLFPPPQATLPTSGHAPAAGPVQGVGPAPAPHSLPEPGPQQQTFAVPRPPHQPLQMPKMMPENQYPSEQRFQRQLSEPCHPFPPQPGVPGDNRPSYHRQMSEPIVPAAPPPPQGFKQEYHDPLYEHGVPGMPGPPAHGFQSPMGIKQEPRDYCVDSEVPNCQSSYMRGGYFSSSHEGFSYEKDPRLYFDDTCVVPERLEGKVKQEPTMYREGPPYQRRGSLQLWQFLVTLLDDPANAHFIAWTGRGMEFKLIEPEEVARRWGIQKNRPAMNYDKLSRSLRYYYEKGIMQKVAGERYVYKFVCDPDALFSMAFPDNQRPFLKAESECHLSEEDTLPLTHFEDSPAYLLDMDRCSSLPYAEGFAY
Outline: as §1

[12] = biological target: T8, SPIC (Homo sapiens, UniProt Q8N5J4 1-248)
T8 sequence: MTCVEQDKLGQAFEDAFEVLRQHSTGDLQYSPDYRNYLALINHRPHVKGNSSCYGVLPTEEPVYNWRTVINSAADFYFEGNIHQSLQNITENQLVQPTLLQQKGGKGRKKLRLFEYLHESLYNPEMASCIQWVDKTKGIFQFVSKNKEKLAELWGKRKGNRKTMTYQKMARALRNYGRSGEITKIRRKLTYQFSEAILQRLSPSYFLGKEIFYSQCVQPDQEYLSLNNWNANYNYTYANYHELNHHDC
Outline: as §1

[13] = biological target: ELF4 (Homo sapiens, UniProt Q99607 1-663)
Chain of ELF4 (Q99607 whole entry): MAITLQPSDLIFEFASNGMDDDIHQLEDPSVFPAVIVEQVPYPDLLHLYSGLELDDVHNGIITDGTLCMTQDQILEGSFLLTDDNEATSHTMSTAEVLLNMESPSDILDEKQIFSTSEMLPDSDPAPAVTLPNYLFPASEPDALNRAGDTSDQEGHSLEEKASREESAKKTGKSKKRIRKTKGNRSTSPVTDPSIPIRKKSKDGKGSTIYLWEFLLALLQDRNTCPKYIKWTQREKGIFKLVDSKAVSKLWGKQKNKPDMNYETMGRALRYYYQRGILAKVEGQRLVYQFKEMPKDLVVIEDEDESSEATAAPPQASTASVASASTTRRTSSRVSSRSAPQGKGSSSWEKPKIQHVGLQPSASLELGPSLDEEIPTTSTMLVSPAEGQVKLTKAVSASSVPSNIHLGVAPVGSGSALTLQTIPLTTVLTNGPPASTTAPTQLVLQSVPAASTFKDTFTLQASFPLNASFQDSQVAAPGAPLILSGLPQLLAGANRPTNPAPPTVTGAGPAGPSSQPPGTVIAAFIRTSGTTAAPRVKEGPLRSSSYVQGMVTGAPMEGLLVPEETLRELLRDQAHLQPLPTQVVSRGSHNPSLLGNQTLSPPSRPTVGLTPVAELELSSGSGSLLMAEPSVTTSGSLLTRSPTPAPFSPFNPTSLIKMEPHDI
Outline: as §1

[14] = biological target: T9, ELK4 (Homo sapiens, UniProt P28324-2 1-405)
T9 sequence: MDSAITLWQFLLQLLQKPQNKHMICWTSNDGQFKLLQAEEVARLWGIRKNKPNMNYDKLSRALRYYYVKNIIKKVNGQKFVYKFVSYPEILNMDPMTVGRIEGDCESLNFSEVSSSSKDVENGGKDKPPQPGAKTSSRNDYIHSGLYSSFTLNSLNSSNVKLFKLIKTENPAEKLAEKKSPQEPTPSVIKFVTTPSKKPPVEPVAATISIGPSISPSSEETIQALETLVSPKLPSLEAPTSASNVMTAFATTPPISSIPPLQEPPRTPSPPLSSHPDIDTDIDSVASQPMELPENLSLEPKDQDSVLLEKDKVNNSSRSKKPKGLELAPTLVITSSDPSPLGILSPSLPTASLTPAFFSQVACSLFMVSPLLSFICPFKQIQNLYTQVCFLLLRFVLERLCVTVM
Outline: as §1

[15] = biological target: T10, ETV2 (Homo sapiens, UniProt O00321 1-342)
T10 sequence: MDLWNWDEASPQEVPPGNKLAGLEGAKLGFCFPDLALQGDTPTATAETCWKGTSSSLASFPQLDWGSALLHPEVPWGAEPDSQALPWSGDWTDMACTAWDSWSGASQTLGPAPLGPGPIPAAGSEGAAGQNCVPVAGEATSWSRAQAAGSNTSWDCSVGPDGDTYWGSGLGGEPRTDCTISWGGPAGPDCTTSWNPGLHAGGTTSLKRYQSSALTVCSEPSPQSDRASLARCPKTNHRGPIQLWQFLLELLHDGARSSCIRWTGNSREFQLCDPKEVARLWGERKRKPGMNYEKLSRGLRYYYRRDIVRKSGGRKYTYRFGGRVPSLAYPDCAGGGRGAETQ
Outline: as §1

[16] = biological target: T11, ELF3 (Homo sapiens, UniProt P78545 1-371)
T11 sequence: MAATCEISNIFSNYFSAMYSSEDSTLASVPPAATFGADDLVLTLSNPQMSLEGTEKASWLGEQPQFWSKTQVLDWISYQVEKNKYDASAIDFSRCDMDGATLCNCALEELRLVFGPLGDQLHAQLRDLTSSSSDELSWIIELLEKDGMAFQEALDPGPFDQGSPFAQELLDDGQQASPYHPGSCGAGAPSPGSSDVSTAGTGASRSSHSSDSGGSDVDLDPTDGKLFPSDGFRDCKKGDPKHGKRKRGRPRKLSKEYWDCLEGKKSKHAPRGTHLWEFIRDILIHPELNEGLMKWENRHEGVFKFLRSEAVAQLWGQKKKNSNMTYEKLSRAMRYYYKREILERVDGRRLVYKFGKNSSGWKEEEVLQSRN
Outline: as §1

[17] = biological target: ETV1 (Homo sapiens, UniProt P50549 1-477)
Chain of ETV1 (P50549 whole entry): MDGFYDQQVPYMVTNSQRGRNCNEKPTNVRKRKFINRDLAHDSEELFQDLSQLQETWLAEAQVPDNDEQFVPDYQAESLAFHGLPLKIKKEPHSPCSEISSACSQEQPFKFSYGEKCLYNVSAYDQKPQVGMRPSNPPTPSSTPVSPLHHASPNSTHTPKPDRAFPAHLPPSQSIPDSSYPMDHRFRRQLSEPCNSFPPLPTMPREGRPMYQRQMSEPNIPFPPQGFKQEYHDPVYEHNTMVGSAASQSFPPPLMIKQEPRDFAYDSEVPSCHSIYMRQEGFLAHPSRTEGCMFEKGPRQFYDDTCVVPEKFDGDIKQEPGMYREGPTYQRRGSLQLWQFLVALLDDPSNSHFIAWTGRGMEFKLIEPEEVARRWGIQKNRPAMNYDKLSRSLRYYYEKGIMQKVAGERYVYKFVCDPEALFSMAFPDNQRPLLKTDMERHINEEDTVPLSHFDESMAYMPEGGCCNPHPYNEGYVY
Outline: as §1

Sequence	binding signal [1]	binding signal [2]	binding signal [3]	binding signal [4]	binding signal [5]	binding signal [6]	binding signal [7]	binding signal [8]	binding signal [9]	binding signal [10]	binding signal [11]	binding signal [12]	binding signal [13]	binding signal [14]	binding signal [15]	binding signal [16]	binding signal [17]
GCGGAA	1.37 fold enrichment (6-mer frequency, TF over GST control)	1.33 fold enrichment (6-mer frequency, TF over GST control)	1.29 fold enrichment (6-mer frequency, TF over GST control)	1.46 fold enrichment (6-mer frequency, TF over GST control)	1.28 fold enrichment (6-mer frequency, TF over GST control)	1.52 fold enrichment (6-mer frequency, TF over GST control)	2.18 fold enrichment (6-mer frequency, TF over GST control)	1.49 fold enrichment (6-mer frequency, TF over GST control)	1.37 fold enrichment (6-mer frequency, TF over GST control)	1.34 fold enrichment (6-mer frequency, TF over GST control)	1.56 fold enrichment (6-mer frequency, TF over GST control)	1.5 fold enrichment (6-mer frequency, TF over GST control)	1.21 fold enrichment (6-mer frequency, TF over GST control)	1.05 fold enrichment (6-mer frequency, TF over GST control)	1.34 fold enrichment (6-mer frequency, TF over GST control)	1.53 fold enrichment (6-mer frequency, TF over GST control)	1.42 fold enrichment (6-mer frequency, TF over GST control)
TGTGAC	1.05 fold enrichment (6-mer frequency, TF over GST control)	1.09 fold enrichment (6-mer frequency, TF over GST control)	1.15 fold enrichment (6-mer frequency, TF over GST control)	1.08 fold enrichment (6-mer frequency, TF over GST control)	1.16 fold enrichment (6-mer frequency, TF over GST control)	1.01 fold enrichment (6-mer frequency, TF over GST control)	1.17 fold enrichment (6-mer frequency, TF over GST control)	1.22 fold enrichment (6-mer frequency, TF over GST control)	1.1 fold enrichment (6-mer frequency, TF over GST control)	1.14 fold enrichment (6-mer frequency, TF over GST control)	1.15 fold enrichment (6-mer frequency, TF over GST control)	1.14 fold enrichment (6-mer frequency, TF over GST control)	1.19 fold enrichment (6-mer frequency, TF over GST control)	1.2 fold enrichment (6-mer frequency, TF over GST control)	1.09 fold enrichment (6-mer frequency, TF over GST control)	1.16 fold enrichment (6-mer frequency, TF over GST control)	1.04 fold enrichment (6-mer frequency, TF over GST control)
